# The supplement of paper PMC7411054
# Structures can show the parent of a compound that is named as a salt.
# Columns and labels:
# Details in all cases: treatment time: 24 h
# [1] = tested on: A549-ACTB-RAB5A; test: lowest phenotypically active concentration; higher = less potent
# Procedure, shortened: (§1)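 Two criteria together defined phenotypic activity: deviation and reproducibility. Deviation meant ≥3 of 4 wells beyond the 95th percentile of Euclidean distances in solvent control wells, and reproducibility meant a median replicate Pearson correlation above the 95th percentile of non-replicates. Wells had been treated for 24 h at 0.3, 1, 3 or 9 µM in fifteen gene-edited A549, HepG2 and WPMY1 reporter lines before live imaging.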
# [2] = tested on: A549-CANX-COX4; test: as above
# Procedure, shortened: as §1
# [3] = tested on: A549-GM130-SQSTM1; test: as above
# Procedure, shortened: as §1
# [4] = tested on: HepG2-TP53BP1-CLTA; test: as above
# Procedure, shortened: as §1
# [5] = tested on: HepG2-TUBA1B-RELA; test: as above
# Procedure, shortened: as §1
# [6] = tested on: A549-ACTB-RAB5A; test: phenotypically active (imaging signature differs from DMSO and reproducible) at any of 0.3-9 uM (binary (1 = active, 0 = inactive)); higher = active
# Procedure, shortened: as §1
# [7] = tested on: A549-CANX-COX4; test: as above
# Procedure, shortened: as §1
# [8] = tested on: A549-GM130-SQSTM1; test: as above
# Procedure, shortened: as §1
# [9] = tested on: A549-TP53BP1-CLTA; test: as above
# Procedure, shortened: as §1
# [10] = tested on: A549-TUBA1B-RELA; test: as above
# Procedure, shortened: as §1
# [11] = tested on: HepG2-ACTB-RAB5A; test: as above
# Procedure, shortened: as §1
# [12] = tested on: HepG2-CANX-COX4; test: as above
# Procedure, shortened: as §1
# [13] = tested on: HepG2-GM130-SQSTM1; test: as above
# Procedure, shortened: as §1
# [14] = tested on: HepG2-TP53BP1-CLTA; test: as above
# Procedure, shortened: as §1
# [15] = tested on: HepG2-TUBA1B-RELA; test: as above
# Procedure, shortened: as §1
# [16] = tested on: WPMY1-ACTB-RAB5A; test: as above
# Procedure, shortened: as §1
# [17] = tested on: WPMY1-CANX-COX4; test: as above
# Procedure, shortened: as §1
# [18] = tested on: WPMY1-GM130-SQSTM1; test: as above
# Procedure, shortened: as §1
# [19] = tested on: WPMY1-TP53BP1-CLTA; test: as above
# Procedure, shortened: as §1
# [20] = tested on: WPMY1-TUBA1B-RELA; test: as above
# Procedure, shortened: as §1
Compound,lowest phenotypically active concentration [1],lowest phenotypically active concentration [2],lowest phenotypically active concentration [3],lowest phenotypically active concentration [4],lowest phenotypically active concentration [5],phenotypically active [6],phenotypically active [7],phenotypically active [8],phenotypically active [9],phenotypically active [10],phenotypically active [11],phenotypically active [12],phenotypically active [13],phenotypically active [14],phenotypically active [15],phenotypically active [16],phenotypically active [17],phenotypically active [18],phenotypically active [19],phenotypically active [20]
Cc1ccc(C(=O)N(CCCN)[C@@H](c2oc3cc(Cl)ccc3c(=O)c2Cc2ccccc2)C(C)C)cc1,≤ 0.3 µM,≤ 0.3 µM,≤ 0.3 µM,≤ 0.3 µM,≤ 0.3 µM,1 (active),1 (active),1 (active),1 (active),1 (active),1 (active),1 (active),1 (active),1 (active),1 (active),1 (active),1 (active),1 (active),1 (active),1 (active)
CN1CCN(C(=O)CN[C@H]2C[C@@H]2c2ccc(OCc3ccccc3)cc2)CC1 [RN 1 dihydrochloride],3 µM,9 µM,9 µM,9 µM,3 µM,1 (active),1 (active),1 (active),1 (active),1 (active),1 (active),0 (inactive),1 (active),1 (active),1 (active),1 (active),1 (active),1 (active),1 (active),1 (active)
CCN(CC)CCNc1ccc(CO)c2sc3ccccc3c(=O)c12 [hycanthone],9 µM,9 µM,9 µM,9 µM,9 µM,1 (active),1 (active),1 (active),1 (active),1 (active),1 (active),0 (inactive),1 (active),1 (active),1 (active),1 (active),1 (active),1 (active),1 (active),1 (active)
CCCCCCCCCCNCCSSCc1ccc(Cl)cc1,9 µM,9 µM,3 µM,9 µM,3 µM,1 (active),1 (active),1 (active),1 (active),1 (active),1 (active),1 (active),1 (active),1 (active),1 (active),0 (inactive),1 (active),1 (active),1 (active),0 (inactive)
Nc1ncnc(Nc2ccc(OCc3ccccc3)c(Cl)c2)c1/C=N/OCCN1CCOCC1,3 µM,9 µM,3 µM,9 µM,9 µM,1 (active),1 (active),1 (active),1 (active),1 (active),1 (active),0 (inactive),1 (active),1 (active),1 (active),0 (inactive),0 (inactive),0 (inactive),0 (inactive),0 (inactive)
S=C(S)N1CCCC1 [Pyrrolidinedithiocarbamate ammonium],3 µM,3 µM,3 µM,3 µM,9 µM,1 (active),1 (active),1 (active),1 (active),1 (active),1 (active),1 (active),1 (active),1 (active),1 (active),0 (inactive),0 (inactive),1 (active),0 (inactive),0 (inactive)
Cn1cnc2c(F)c(Nc3ccc(Br)cc3Cl)c(C(=O)NOCCO)cc21 [selumetinib],≤ 0.3 µM,1 µM,≤ 0.3 µM,≤ 0.3 µM,1 µM,1 (active),1 (active),1 (active),1 (active),1 (active),1 (active),1 (active),1 (active),1 (active),1 (active),1 (active),0 (inactive),1 (active),1 (active),0 (inactive)
O=C(CCCCCCC(=O)Nc1cccnc1)NO [Pyroxamide],3 µM,3 µM,3 µM,3 µM,3 µM,1 (active),1 (active),1 (active),1 (active),1 (active),1 (active),1 (active),1 (active),1 (active),1 (active),1 (active),1 (active),1 (active),1 (active),1 (active)
O=C1c2ccccc2-c2nc3nonc3nc21,3 µM,1 µM,3 µM,3 µM,3 µM,1 (active),1 (active),1 (active),1 (active),1 (active),1 (active),1 (active),1 (active),1 (active),1 (active),1 (active),1 (active),0 (inactive),0 (inactive),1 (active)
CN(C)C(=O)C(CCN1CCC(O)(c2ccc(Cl)cc2)CC1)(c1ccccc1)c1ccccc1 [loperamide],3 µM,9 µM,9 µM,9 µM,3 µM,1 (active),1 (active),1 (active),1 (active),1 (active),1 (active),0 (inactive),1 (active),1 (active),1 (active),1 (active),1 (active),1 (active),1 (active),1 (active)
CC(C)CNc1nc(-c2cccc3ncccc23)cn2c(-c3ccc(C(=O)NC4CC4)cc3)cnc12,≤ 0.3 µM,1 µM,≤ 0.3 µM,1 µM,1 µM,1 (active),1 (active),1 (active),1 (active),1 (active),1 (active),1 (active),1 (active),1 (active),1 (active),1 (active),0 (inactive),1 (active),1 (active),0 (inactive)
